# Measured values from PubChem BioAssay (NCATS).
# Values joined by “and” are separate entries in the source; they are usually repeats but may differ in a detail not shown here. Identical values can stand only once. Inconclusive results are not listed. Where a call stands in place of a potency, no number is given. More than one record can exist for a structure, and the calls need not agree. Values without a mark were called inactive. Active and inactive are the calls of the source. The call rests on the fitted dose curve; in most records, active means well fitted inhibition curve with a large enough effect; inconclusive means small, poorly fitted or top-dose-only effect; inactive means flat fitted curve, though single readings scatter.
# Experiments:
# [1] = test system: PC15; assay: qHTS profiling for inhibitors of Plasmodium falciparum proliferation (AID 504749); settings: P. falciparum in erythrocytes, SYBR Green DNA, 72 h; series mostly up to 28.7 µM
# Summary of the method: (§1)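 In a 72 h erythrocytic culture (37 C, humidified, 5% CO2) at 2.5% hematocrit and 0.3% starting parasitemia, compounds were tested; SYBR Green I in detergent lysis buffer stained parasite DNA overnight.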
# [2] = test system: PC26; assay: as above; settings: P. falciparum in erythrocytes, SYBR Green DNA, 72 h; series mostly up to 28.7 µM
# Summary of the method: as §1
# [3] = test system: PC49; assay: as above; settings: P. falciparum in erythrocytes, SYBR Green DNA, 72 h; series mostly up to 28.7 µM
# Summary of the method: as §1
# [4] = test system: SC27B; assay: as above; settings: P. falciparum in erythrocytes, SYBR Green DNA, 72 h; series mostly up to 28.7 µM
# Summary of the method: as §1
# [5] = test system: TAB113; assay: as above; settings: P. falciparum in erythrocytes, SYBR Green DNA, 72 h; series mostly up to 28.7 µM
# Summary of the method: as §1
# [6] = test system: TAB165; assay: as above; settings: P. falciparum in erythrocytes, SYBR Green DNA, 72 h; series mostly up to 28.7 µM
# Summary of the method: as §1
# [7] = test system: W2; assay: as above; settings: P. falciparum in erythrocytes, SYBR Green DNA, 72 h; series mostly up to 28.7 µM
# Summary of the method: as §1
# [8] = test system: CRL-7250; assay: Cytotoxic Profiling of Annotated Libraries Using Quantitative High-Throughput Screening (AID 1296008); settings: Five cell lines viability, CellTiter-Glo ATP luminescence, 48-72 h; max response: active compounds read low
# Summary of the method: (§2)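 Cytotoxicity was measured as CellTiter-Glo ATP luminescence, read after 10 min at room temperature. Compound treatment of the cells lasted 48 or 72 hr at 37 degrees Celsius in a qHTS format.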
# [9] = test system: HEK293; assay: as above; settings: Five cell lines viability, CellTiter-Glo ATP luminescence, 48-72 h; max response: active compounds read low
# Summary of the method: as §2
# [10] = test system: HaCat; assay: as above; settings: Five cell lines viability, CellTiter-Glo ATP luminescence, 48-72 h; max response: active compounds read low
# Summary of the method: as §2
# [11] = test system: KB-3-1; assay: as above; settings: Five cell lines viability, CellTiter-Glo ATP luminescence, 48-72 h; max response: active compounds read low
# Summary of the method: as §2
# [12] = test system: NIH3T3; assay: as above; settings: Five cell lines viability, CellTiter-Glo ATP luminescence, 48-72 h; max response: active compounds read low
# Summary of the method: as §2
# [13] = test system: HACAT; assay: qHTS assay to identify novel small-molecules to repurpose for Merkel cell carcinoma treatment (AID 1296009); settings: MCC and control cell lines, CellTiter-Glo viability, 72 h; at 44.8 µM (top of the series) unless noted
# Summary of the method: (§3)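 Cell viability measured by CellTiter-Glo following 72 hr compound treatment at 37 degree celsius, with NPC and MIPE libraries tested in 8- and 11-point concentration series.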
# [14] = test system: HEK293T; assay: as above; settings: MCC and control cell lines, CellTiter-Glo viability, 72 h; at 44.8 µM (top of the series)
# Summary of the method: as §3
# [15] = test system: MCC-13; assay: as above; settings: MCC and control cell lines, CellTiter-Glo viability, 72 h; series mostly up to 46 µM
# Summary of the method: as §3
# [16] = test system: MKL-1; assay: as above; settings: MCC and control cell lines, CellTiter-Glo viability, 72 h; series mostly up to 46 µM
# Summary of the method: as §3
# [17] = test system: MKL-2; assay: as above; settings: MCC and control cell lines, CellTiter-Glo viability, 72 h; series mostly up to 46 µM
# Summary of the method: as §3
# [18] = test system: CRL-7250; assay: as above; settings: MCC and control cell lines, CellTiter-Glo viability, 72 h; series mostly up to 44.8 µM
# Summary of the method: as §3
# [19] = test system: MCC-26; assay: as above; settings: MCC and control cell lines, CellTiter-Glo viability, 72 h; series mostly up to 46 µM
# Summary of the method: as §3
# [20] = test system: TAB109; assay: qHTS profiling for inhibitors of Plasmodium falciparum proliferation (AID 504749); settings: P. falciparum in erythrocytes, SYBR Green DNA, 72 h; series mostly up to 28.7 µM
# Summary of the method: as §1
# Further: nearly all actives have a fitted effect of over 60% in size.
# Potency means the concentration at half of the fitted maximal effect.
structure (smiles),measurement,setting,value
FC(F)(F)c1cccc(C2=CCN(CCc3ccc4ccccc4c3)CC2)c1,Potency,[1],inactive
same,Potency,[2],inactive
same,Potency,[3],inactive
same,Potency,[4],inactive
same,Potency,[5],inactive
same,Potency,[6],inactive
same,Potency,[7],inactive
same,max response,[8],-12.8%
same,outcome,[9],inactive
same,outcome,[10],inactive
same,max response,[11],-4.6%
same,outcome,[12],inactive
same,outcome,[13],inactive
same,outcome,[14],inactive
same,Potency,[15],inactive
same,Potency,[16],inactive
same,Potency,[17],inactive
COc1ccc(Cc2nccc3cc(OC)c(OC)cc23)cc1OC,Potency,[8],5.31 µM (active)
same,max response,[8],2.23%
same,Potency,[9],8.41 µM (active)
same,max response,[10],-4.38% and -16.7%
same,max response,[11],-20.5% and -0.283%
same,max response,[12],-6.53%
same,Potency,[15],inactive
same,Potency,[16],inactive
same,Potency,[17],inactive
Cn1c(CCCC(=O)O)nc2cc(N(CCCl)CCCl)ccc21,Potency,[1],inactive
same,Potency,[2],inactive
same,Potency,[3],inactive
same,Potency,[4],inactive
same,Potency,[5],inactive
same,Potency,[6],inactive
same,max response,[8],3.94%
same,outcome,[8],inactive
same,max response,[9],1.54%
same,outcome,[9],inactive
same,max response,[10],-5.87% and -9.93%
same,max response,[11],3.92% and 3.13%
same,max response,[12],-2.08% and -18.1%
same,outcome,[18],inactive
same,outcome,[14],inactive
same,Potency,[15],inactive
same,Potency,[19],inactive
same,Potency,[16],inactive
N[C@@H](Cc1ccc(Oc2cc(I)c(O)c(I)c2)c(I)c1)C(=O)O,max response,[8],-1.97%
same,outcome,[9],inactive
same,outcome,[10],inactive
same,max response,[11],6.84%
same,max response,[12],-1.92%
same,outcome,[13],inactive
same,outcome,[14],inactive
same,Potency,[15],inactive
same,Potency,[19],inactive
same,Potency,[16],inactive
same,Potency,[17],inactive
Oc1ccccc1-c1ccccc1,Potency,[1],inactive
same,Potency,[2],inactive
same,Potency,[3],inactive
same,Potency,[4],inactive
same,Potency,[20],inactive
same,Potency,[5],inactive
same,Potency,[6],inactive
same,outcome,[8],inactive
same,outcome,[9],inactive
same,max response,[10],1.64%
same,max response,[11],2.06%
same,outcome,[12],inactive
same,outcome,[18],inactive
same,outcome,[14],inactive
same,Potency,[15],inactive
same,Potency,[19],inactive
same,Potency,[16],inactive
same,Potency,[17],inactive
NCC1(CC(=O)O)CCCCC1,Potency,[1],inactive
same,Potency,[2],inactive
same,Potency,[3],inactive
same,Potency,[4],inactive
same,Potency,[20],inactive
same,Potency,[5],inactive
same,Potency,[6],inactive
same,Potency,[7],inactive
same,max response,[8],-5.5% and -5.6%
same,max response,[9],4.46%
same,outcome,[9],inactive
same,outcome,[10],inactive
same,max response,[11],-11.6% and 17.1%
same,max response,[12],-2.27% and -4.04%
same,outcome,[13],inactive
same,outcome,[14],inactive
same,Potency,[15],inactive
same,Potency,[16],inactive
same,Potency,[17],inactive
Oc1ccc(Cl)cc1Cc1ccccc1,Potency,[2],15.1 µM (active)
same,Potency,[4],10 µM (active)
same,Potency,[6],6.31 µM (active)
same,Potency,[7],4.78 µM (active)
same,max response,[8],-21.4%
same,Potency,[9],19.5 µM (active)
same,max response,[9],-23%
same,max response,[10],-19.2%
same,max response,[11],-1.59% and -11.5%
same,max response,[12],-10.2%
same,Potency,[15],inactive
same,Potency,[19],inactive
same,Potency,[16],inactive
same,Potency,[17],21.9 µM (active)
O=C(O)C(=O)c1cn(Cc2ccccc2)c2ccc(-c3ccc(OC(F)(F)F)cc3)cc12,max response,[8],-5.5%
same,outcome,[8],inactive
same,max response,[9],3.18%
same,outcome,[9],inactive
same,max response,[10],-0.483%
same,outcome,[10],inactive
same,outcome,[11],inactive
same,max response,[12],-16.9% and 4.93%
same,outcome,[18],inactive
same,outcome,[13],inactive
same,outcome,[14],inactive
same,Potency,[15],inactive
same,Potency,[19],inactive
same,Potency,[16],inactive
same,Potency,[17],inactive
CCCN1CCC[C@@H]2Cc3nc(N)ncc3C[C@H]21,outcome,[8],inactive
same,max response,[9],-17.9%
same,outcome,[10],inactive
same,max response,[11],14.3%
same,max response,[12],-7.61%
same,outcome,[18],inactive
same,outcome,[13],inactive
same,Potency,[15],inactive
same,Potency,[17],inactive
CCN(CC)C(=O)N[C@@H]1C=C2c3cccc4[nH]cc(c34)C[C@@H]2N(C)C1,outcome,[8],inactive
same,max response,[9],-11.8%
same,max response,[10],-0.0252%
same,max response,[11],-10.6%
same,outcome,[12],inactive
same,outcome,[18],inactive
same,Potency,[15],inactive
same,Potency,[16],inactive
same,Potency,[17],inactive
CCN(C(C)=O)c1cccc(-c2ccnc3c(C#N)cnn23)c1,Potency,[1],inactive
same,Potency,[2],inactive
same,Potency,[3],inactive
same,Potency,[4],inactive
same,Potency,[20],inactive
same,Potency,[5],inactive
same,Potency,[6],inactive
same,Potency,[7],inactive
same,max response,[8],-2.01%
same,outcome,[9],inactive
same,outcome,[10],inactive
same,max response,[11],1.34%
same,outcome,[12],inactive
same,outcome,[13],inactive
same,outcome,[14],inactive
same,Potency,[15],inactive
same,Potency,[16],inactive
same,Potency,[17],inactive
CC(C)(C)NCC(O)c1cc(Cl)c(N)c(Cl)c1 (configuration not stated),Potency,[7],6.75 µM (active)
same,outcome,[8],inactive
same,max response,[9],-10.9%
same,max response,[10],-3.36%
same,max response,[11],-14.9%
same,outcome,[12],inactive
same,outcome,[18],inactive
same,Potency,[15],inactive
same,Potency,[19],inactive
same,Potency,[16],inactive
same,Potency,[17],inactive
COc1ccc(C(CN(C)C)C2(O)CCCCC2)cc1 (configuration not stated),Potency,[1],inactive
same,Potency,[3],inactive
same,Potency,[4],inactive
same,Potency,[20],inactive
same,Potency,[5],inactive
same,Potency,[6],inactive
same,Potency,[7],1.9 µM (active)
same,max response,[8],-3.43% and 1.19%
same,max response,[9],1.04%
same,outcome,[9],inactive
same,max response,[10],1.09% and -4.23%
same,max response,[11],2.29% and -2.64%
same,max response,[12],2.42%
same,outcome,[12],inactive
same,outcome,[14],inactive
same,Potency,[15],inactive
same,Potency,[19],inactive
same,Potency,[16],inactive
same,Potency,[17],inactive
